We go through 48 compounds from PubChem BioAssay AID1347043 (National Center for Advancing Translational Sciences (NCATS), 2019).

Structures are written as SMILES. About 1,900 (2.5%) of roughly 76,000 compounds were called active. Roughly 5% stayed inconclusive and do not appear here. For the sample, actives were picked, then their nearest neighbours and some compounds at random. A number with no mark means an inactive call. The call rests on the fitted dose curve; in most records, active means well fitted inhibition curve with a large enough effect; inconclusive means small, poorly fitted or top-dose-only effect; inactive means flat fitted curve, though single readings scatter.
On the % scale 0 is the no-effect control and ±100 the full control effect.

Luciferin 4-monooxygenase (Photinus pyralis), sequence (P08659 whole entry, looked up): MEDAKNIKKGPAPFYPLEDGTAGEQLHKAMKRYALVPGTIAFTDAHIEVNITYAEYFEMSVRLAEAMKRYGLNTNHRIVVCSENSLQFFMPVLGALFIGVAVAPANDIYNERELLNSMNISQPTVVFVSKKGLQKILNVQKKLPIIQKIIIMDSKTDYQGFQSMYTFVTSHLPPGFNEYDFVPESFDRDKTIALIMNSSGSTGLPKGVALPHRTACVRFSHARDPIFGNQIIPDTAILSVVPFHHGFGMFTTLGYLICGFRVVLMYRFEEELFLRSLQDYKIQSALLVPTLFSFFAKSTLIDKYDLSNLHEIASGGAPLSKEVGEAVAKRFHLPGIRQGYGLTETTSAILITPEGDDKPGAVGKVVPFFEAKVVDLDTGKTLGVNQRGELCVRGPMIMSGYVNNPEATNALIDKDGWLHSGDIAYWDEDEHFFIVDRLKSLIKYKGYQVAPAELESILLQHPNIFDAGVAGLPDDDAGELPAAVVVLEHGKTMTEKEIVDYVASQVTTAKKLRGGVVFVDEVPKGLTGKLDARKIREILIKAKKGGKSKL

The assay concerns the target Luciferin 4-monooxygenase (Photinus pyralis) (UniProt P08659). Description: Firefly luciferase inhibition profiling of diverse chemical library using quantitative high-throughput screening. Further: nearly all actives have a fitted effect of over 65% in size. The following applies: purified P. pyralis luciferase, luminescence, biochemical; series mostly up to 115 µM; activity change, negative = inhibition: at the top concentration. The source says: Firefly (Photinus pyralis) luciferase is one of the most commonly used transcriptional reporters for a number of reasons. It is considered one of the more dynamically responsive reporters - that is, responsive to changes in reporter transcription - as it requires no post-translational modifications and is enzymatically active directly after protein synthesis (Wood, 1998). Additionally, the half-life of the luciferase protein is short relative to other reporter-gene products (Wood, 1995). Whereas reporters with long half-lives potentially allow for increased signal due to accumulation of reporter-gene product, once accumulated in the cell, dynamic changes in reporter-gene expression may be difficult to detect(Fan and Wood, 2007; Almond et al., 2004). It has been shown that wild-type P. pyralis luciferase has a half-life of approximately four hours in mammalian cells (Thompson et al., 1991). Firefly luciferase reporter-gene assays are also generally considered one of the most sensitive assay types (Wood, 1995; Wood, 1998). Although light produced in a bioluminescence reaction is of lower intensity than that produced during fluorescence emission, this is offset by little to no background light inherent to luminescent assays. Thus the luciferase reporter can be expressed at much lower levels than fluorescent proteins while still providing robust signal. However, it was initially observed, in 1991, by Thompson et al., that compounds that resemble the substrates of firefly luciferase (FLuc) can act as competitive inhibitors of the enzyme, and that these compounds, upon interaction with luciferase in the cell, can actually stabilize the protein and increase its half-life. Accumulated intracellular FLuc protein can be measured as an increase in luminescence signal, upon addition of detection reagents (which contain high concentrations of FLuc substrates) commonly used in high-throughput screening. In cell-based reporter gene assays that use FLuc as the reporter gene to quantitate the potential influence of a given compound against the target biology, this apparent increase in luminescence can mistakenly be interpreted as identification of a compound that is active against the target of interest. FLuc inhibitory compounds that stabilize the FLuc protein will give an identical read-out, making it difficult to distinguish compounds that are active against the target from those active against FLuc. In summary, the results generated here constitutes a valuable resource for the scientific community and provides insight on identifying compounds with inhibitory activity for the commonly-used reporter, firefly luciferase. References: -Almond, B., Zdanovsky, A., Zdanovskaia, M., Ma, D., Stecha, P., Paguio, A., Garvin, D., and Wood, K. (2004). Introducing the Rapid Response Reporter Vectors. Promega Notes 87, 18-22. -Fan, F., and Wood, K.V. (2007). Bioluminescent assays for high-throughput screening. Assay Drug Dev Technol 5, 127-136. -Thompson, J.F., Hayes, L.S., and Lloyd, D.B. (1991). Modulation of firefly luciferase stability and impact on studies of gene regulation. Gene 103, 171-177. -Wood, K.V. (1998). The chemistry of bioluminescent reporter assays. Promega Notes 65, 14-20. -Wood, K.V. (1995). Marker proteins for gene expression. Curr Opin Biotechnol 6, 50-58.
Reagents: 50mM Tris acetate, pH 7.5; 10mM Mg acetate; 10uM D-luciferin (Sigma #L9504); 10uM ATP; 0.01% Tween-20; 0.05% BSA; 10nM P. pyralis luciferase (Sigma #L9506) Control compounds used were two known firefly luciferase inhibitors (compounds (2) and (5) in Auld et al., 2010), and DMSO. Assay Summary: Three microliters containing firefly luciferase substrates in buffer (final concentrations: 50mM Tris acetate, pH 7.5, 10mM Mg acetate, 0.01% Tween-20, 0.05% BSA, 10uM D-luciferin, and 10uM ATP) are dispensed into each well of a Greiner white, solid-bottom 1536-well format plate using a flying reagent dispenser (FRD). […]
With `CCn1nccc1C(=O)N1CCCC1c1cc(C)no1` (stereo not drawn), the “activity change, negative = inhibition” value is -9.45%.

Take `CCC1=C(C(=O)OC)C(c2ccc(C)cc2C)N2C(CC(=O)N3CCOCC3)=CSC2=N1` (stereo not drawn): the “activity change, negative = inhibition” value is -4.47%.

In the case of `Cc1cccc(-c2cc(C3CCN(S(=O)(=O)c4cccc(C#N)c4)CC3)[nH]n2)c1`, the “activity change, negative = inhibition” value is 7.84%.

As to `Cc1cc(C)cc(C(=O)Nc2ccc3c(N4CCCC4)ncnc3c2)c1`, the “activity change, negative = inhibition” value was -3.04%.

In the case of `CCCS(=O)(=O)N1CCCC(Cn2c(C)nc3cccnc32)C1` (stereo not drawn), the “activity change, negative = inhibition” value was 1.14%.

Consider `CCN1CCN(C(=O)C23CCCC=C2N(C2CCCC2)C(=O)CC3)CC1` (stereo not drawn), for which the Potency is 39.8 µM (active).

With `CN(C)C(=O)CC(O)c1cc2n(n1)CCN(C(=O)Cc1ccsc1)C2` (stereo not drawn), the “activity change, negative = inhibition” value was 0.804%.

As for `Cc1ccc(C(=O)NC2CCN(c3cc(-c4cccs4)[nH]n3)C2)cc1` (stereo not drawn), the “activity change, negative = inhibition” value was -4.28%.

In the case of `COc1ccc(C)cc1NC(=O)Nc1cccc(-c2ccc(N3CCCCC3)nn2)c1`, the Potency is 0.282 µM (active).

As for `COc1ccc(CN2C(=O)CO[C@H](c3ccc(NC(=O)c4ccccc4OC)cc3)[C@H]2CO)cc1`, the “activity change, negative = inhibition” value is -6.83%.

With `Cc1cccn2c(CC(=O)NCC3CCN(c4cnn(C)c(=O)c4)C3)cnc12` (stereo not drawn), the “activity change, negative = inhibition” value was 10.5%.

Regarding `CC(c1cccc(-c2cnc(C(=O)O)cn2)c1)N1CCCC1` (stereo not drawn), the “activity change, negative = inhibition” value is 0.674%.

As for `O=C([C@@H]1C[C@H](F)CN1C(=O)c1ccccc1OC(F)(F)F)N1CCCCC1`, the “activity change, negative = inhibition” value is 1.44%.

Consider `O=C(NC1CCCN(c2cc(-c3ccc(F)cc3)[nH]n2)C1)c1ccc(Br)cc1` (stereo not drawn), for which the “activity change, negative = inhibition” value is 2.67%.

On to `Cc1cccc(C(=O)N2CCCC(C(=O)N3CCN(c4ccccn4)CC3)CCNC(=O)CC2)c1` (stereo not drawn), for which the “activity change, negative = inhibition” value was 7.1%.

With `COCCn1c(CO)nnc1C1CC(NC(=O)c2sc(C)nc2C)C1` (stereo not drawn), the “activity change, negative = inhibition” value is -3.21%.

Take `CN(c1ccccc1)c1cc(=O)c2ccnc(-c3ccc(CO)cc3)c2o1`: the “activity change, negative = inhibition” value is -21.1% [at 172 µM].

Consider `CNc1nc(C(=O)NCc2ccc3[nH]c(-c4ccc(F)cc4)c(C)c3c2)cs1`, for which the Potency is 12.6 µM (active).

Take `Cc1ccc(C(=O)Nc2ccc3ncnc(N4CCCCC4)c3c2)s1`: the “activity change, negative = inhibition” value is -15%.

In the case of `CN(C)c1ccc(C(=O)N2CCN(C(=O)c3nnn4c3COC(c3ccc(Cl)cc3)C4)CC2)cc1` (stereo not drawn), the “activity change, negative = inhibition” value is -8.23%.

On to `O=C(CC1CCCC1)N1CCC(c2nc(C3CCOCC3)no2)CC1`, for which the “activity change, negative = inhibition” value was 0%.

For the compound `c1c[nH]c(CNC[C@H]2Cn3ccnc3CO2)n1`, the “activity change, negative = inhibition” value was -3.28% [at 230 µM].

With `COCCNC(=O)CCc1c(C)nn(-c2ccccc2)c1Oc1ccccc1F`, the “activity change, negative = inhibition” value is -0.838%.

As for `CC(=O)NC1(C)CCN(Cc2cccc(-c3ccc(C(=O)c4ccccc4)cc3)c2)C1` (stereo not drawn), the Potency is 39.8 µM (active).

Turning to `O=[N+]([O-])c1cccc(-c2noc([C@@H]3C[C@@H](O)CN3Cc3cccc(OC(F)(F)F)c3)n2)c1`, the “activity change, negative = inhibition” value was -19.4%.

Take `O=C(Nc1ccc([C@@H](O)[C@H]2COCC(=O)N2Cc2ccccc2F)cc1)c1ccccc1`: the “activity change, negative = inhibition” value is -24.9% [at 172 µM].

In the case of `COc1ccc(Nc2nc(-c3cccc(OC)c3OC)no2)cc1`, the Potency is 22.4 µM (active).

Regarding `CN1CCCN(c2ccc(C(=O)N3CCC(N4CCOCC4)CC3)cn2)CC1`, the “activity change, negative = inhibition” value was -13.3%.

Take `Cc1c(Cl)cccc1NC(=O)N1C[C@@H](F)C[C@H]1C(=O)N1CCc2ccccc2C1`: the “activity change, negative = inhibition” value was -4.6%.

For the compound `Cc1cccnc1NC(=O)C1c2ccccc2C(=O)N(C2CCCC2)C12CCCC2` (stereo not drawn), the “activity change, negative = inhibition” value was -10%.

Turning to `Cc1noc(-c2cccn3c(CNC(=O)c4ccco4)nnc23)n1`, the “activity change, negative = inhibition” value is -1.64%.

Regarding `O=C(c1ccccc1-n1cccn1)N1CCN(Cc2ccccc2CO)CC1`, the “activity change, negative = inhibition” value was 6.18%.

With `COc1ccccc1C1CCN(Cc2cn(-c3ccccc3)nn2)CC1`, the “activity change, negative = inhibition” value is 1.57%.

Consider `c1ccc(CN2CCNc3cc(NCc4cccnc4)ncc3C2)cc1`, for which the “activity change, negative = inhibition” value is 13.2% [at 172 µM].

Consider `Cc1nccn1CC1(CNc2ccncn2)CC1`, for which the “activity change, negative = inhibition” value was 3.86%.

As for `COc1cccc(C(=O)N2CCC(C(NC(=O)c3ccccc3C)C(=O)NCC(C)C)CC2)c1` (stereo not drawn), the “activity change, negative = inhibition” value was -5.87%.

For `CC(C)C(=O)N1CCCC(c2nc(-c3ccccc3)no2)CCNC(=O)CC1` (stereo not drawn), the “activity change, negative = inhibition” value is -3.93%.

Take `O=C(NC1CC1)[C@@H]1C[C@H](Oc2cccnc2)CN1C(=O)C1CCC1`: the “activity change, negative = inhibition” value was -5.55%.

With `COc1ccc(-c2cc(N3CCC(NC(=O)c4ccc(N(C)C)cc4)C3)n[nH]2)cc1` (stereo not drawn), the “activity change, negative = inhibition” value was -24.6%.

For `Fc1ccccc1CN1CCNc2cc(Nc3cccnc3)ncc2C1`, the Potency was 50.1 µM (active).

`O=C(CCc1ccccc1)NCCn1cccc1-c1nc(-c2ccc3c(c2)OCO3)no1`: the Potency was 50.1 µM (active).

For `COc1ccc(C2Cn3nnc(C(=O)N4CCC(C(=O)NCC5CCCCC5)CC4)c3CO2)cc1` (stereo not drawn), the “activity change, negative = inhibition” value was 2.8%.

Take `CC(C)CCN1C(=O)CC[C@]2(C(=O)N3CCN(CC(C)C)CC3)CCCC[C@@H]12`: the “activity change, negative = inhibition” value was 1.21%.

On to `Cc1cc(NC(=O)c2ccc3c(c2)N(C)C2CCCCCN2C3=O)ccc1F` (stereo not drawn), for which the Potency is 17.8 µM (active).

On to `COCCc1noc(CC2CCOC3(CCN(C(=O)Nc4ccc5c(c4)OCCO5)CC3)C2)n1` (stereo not drawn), for which the Potency is 35.5 µM (active).

As for `CC(C)CCN1C(=O)CC[C@]2(C(=O)N3CCN(C)CC3)CCCC[C@@H]12`, the “activity change, negative = inhibition” value is -0.341%.

On to `COc1cccc(-c2cc(C(=O)NCc3cc(C)on3)c3c(c2)N(C)CCO3)c1OC`, for which the “activity change, negative = inhibition” value is -9.08% [at 172 µM].

Regarding `Cc1cn2nc(C(=O)NCc3ccc(F)cc3)cc2c(N2CCCC2)n1`, the “activity change, negative = inhibition” value is 0%.
